Unmarked numbers belong to inactive results. Records with an inconclusive call do not appear. Active and inactive are the calls of the source. Unless noted, the call rests on the fitted dose curve; in most records, active means well fitted curve in the direction sought with a large enough effect in the repeat runs; inconclusive means weak or mixed curves; inactive means no such curve, though single readings can be large; an effect the other way counts as inactive or inconclusive.

The values below come from PubChem BioAssay (Tox21).

Test [1] can be described thus: A CellTox Green Cytotoxicity Assay to monitor cytotoxicity in HEK293 cells - 32 hour (AID 1224881). Further: nearly all actives have a fitted effect of over 40% in size. In short, it runs like this: (§1)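 HEK293 cells, 600/well, were preincubated 5 hours and then exposed to compounds at 37 C for up to 40 hours. A cell-impermeant cyanine dye staining dead-cell DNA was read by fluorescence at 0, 8, 16, 24, 32 and 40 h time points.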
Test [2] is described as follows: A CellTox Green Cytotoxicity Assay to monitor cytotoxicity in HepG2 cells - 0 hour (AID 1224882). Further: nearly all actives have a fitted effect of over 35% in size. The essentials: (§2)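 HepG2 cells, 600/well, preincubated 5 h with CellTox Green dye, then exposed to Tox21 compounds in DMSO at 37 C for up to 40 h. Dead-cell DNA fluorescence read at the indicated time point.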
Test [3] is described as follows: A CellTox Green Cytotoxicity Assay to monitor cytotoxicity in HepG2 cells - 32 hour (AID 1224883). Further: nearly all actives have a fitted effect of over 50% in size. In short, it runs like this: as §2
Test [4] in a line: qHTS RealTime-Glo MT Cell Viability Assay in HepG2 cells - 16 hour (AID 1224885). Further: nearly all actives have a fitted effect of over 50% in size. In short, it runs like this:
(§3)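 Real-time, nonlytic viability: 600 HepG2 cells/well mixed with NanoLuc enzyme plus prosubstrate; 5 h settle, compound (DMSO) added by pintool; luminescence monitored over 40 h at 37 C.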

Test [5] in a line: qHTS RealTime-Glo MT Cell Viability Assay in HEK293 cells - 24 hour (AID 1224886). Further: top concentration of the series differs between compounds; nearly all actives have a fitted effect of over 50% in size. In short, it runs like this: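 Cells + reagent dispensed (600 cells/well, HEK293) → 5 h at 37 C/5% CO2 → 23 nL compound in DMSO pinned → 40 h at 37 C → luminescence read at 0, 8, 16, 24, 32, 40 h.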
Test [6] in a line: qHTS RealTime-Glo MT Cell Viability Assay in HEK293 cells - 8 hour (AID 1224887). Further: nearly all actives have a fitted effect of over 50% in size. Further: potency means the concentration at half of the fitted maximal effect. On activity change, negative = cytotoxicity: top concentration of the series differs between compounds. In short, it runs like this:
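600 cells/well were plated with the nonlytic NanoLuc/prosubstrate reagent, pre-incubated 5 h, then given 23 nL of compound in DMSO. Incubation at 37 C for 40 h, with luminescence from viable-cell-reduced substrate read repeatedly from 0 h.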
On the technique in general: In qHTS, concentration-response curves come from the screen itself.

Test [7] in a line: A CellTox Green Cytotoxicity Assay to monitor cytotoxicity in HEK293 cells - 16 hour (AID 1224888). Further: nearly all actives have a fitted effect of over 35% in size. The essentials: as §1
Test [8] can be described thus: qHTS RealTime-Glo MT Cell Viability Assay in HepG2 cells - 0 hour (AID 1224889). Further: nearly all actives have a fitted effect of over 50% in size. In short, it runs like this:
as §3

Test [9] is described as follows: A CellTox Green Cytotoxicity Assay to monitor cytotoxicity in HepG2 cells - 8 hour (AID 1224890). Further: nearly all actives have a fitted effect of over 45% in size. In short, it runs like this:
as §2

Test [10] is described as follows: qHTS assay to identify small molecule antagonists of the estrogen receptor alpha (ER-alpha) signaling pathway using the BG1 cell line in the presence of 0.1 nM 17-beta-estradiol - cell viability counter screen (AID 1259241). Further: nearly all actives have a fitted effect of over 40% in size. The essentials:
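Following 5 days in phenol red-free medium with charcoal-stripped serum, VM7Luc4E2 cells received test compounds alongside 0.1 nM 17beta-estradiol (final) at 37C for 22 hr. Live cells were then quantified via protease-substrate fluorescence.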

A short description of test [11]: qHTS assay to identify small molecule antagonists of the androgen receptor (AR) signaling pathway using the MDA cell line in the presence of 0.5 nM R1881 - cell viability counter screen (AID 1259242). Further: nearly all actives have a fitted effect of over 45% in size. In short, it runs like this:
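MDA-kb2 cells (MMTV-luciferase, AR/GR responsive) were treated with compounds plus 0.5 nM R1881 (final) for 16 hr at 37C, 0% CO2. Viability was then read in the same wells as live-cell protease fluorescence (CellTiter-Fluor, 30 min).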

The nature of test [12]: qHTS assay to identify small molecule HDAC inhibitors (AID 1259364). Further: top concentration of the series differs between compounds; nearly all actives have a fitted effect of over 45% in size. The essentials: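 Wild-type HCT-116 cells, plated overnight at 37 C, exposed to compounds 2 hr at 37 C; luminogenic HDAC-Glo substrate then added 30 min at room temperature. Luminescence reports relative endogenous class I/II HDAC activity.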
The nature of test [13]: qHTS assay to identify small molecule HDAC inhibitors - cell viability counter screen (AID 1259365). In short, it runs like this: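 HCT-116 wild-type, overnight attachment; 2hr drug exposure, 37C; CellTiter-Glo luminescent ATP readout after 30min RT.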
Test [14] can be described thus: qHTS assay to identify small molecule agonists of the sonic hedgehog signaling (Shh) pathway - cell viability counter screen (AID 1259366). Further: nearly all actives have a fitted effect of over 50% in size. In short, it runs like this: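 Compounds in DMSO were pin-transferred onto 3T3 Gli1-Luc cells that had settled 4hr; plates then stood 24hr at 37C and 5% CO2. One hour before the end, CellTiter-Fluor was added and fluorescence recorded.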

Test [15] can be described thus: qHTS assay to identify small molecule antagonists of the sonic hedgehog signaling (Shh) pathway - cell viability counter screen (AID 1259367). Further: nearly all actives have a fitted effect of over 55% in size. In short, it runs like this:
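Using CellTiter-Fluor, viability of Gli1-Luc reporter 3T3 cells is read by fluorescence in the wells used for the Shh luciferase assay. Treatment lasts 23 hr with conditioned medium, then reagent 1 hr at 37C.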

The nature of test [16]: A CellTox Green Cytotoxicity Assay to monitor cytotoxicity in HEK293 cells - 8 hour (AID 1224884). Further: nearly all actives have a fitted effect of over 35% in size. In short, it runs like this: as §1
The target in test [17] is Androgen receptor (Homo sapiens) (UniProt P10275). Briefly: qHTS assay to identify small molecule antagonists of the androgen receptor (AR) signaling pathway using the MDA cell line in the presence of 0.5 nM R1881 (AID 1259243). Further: nearly all actives have a fitted effect of over 50% in size. The essentials: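 MDA-kb2 cells (MMTV-luciferase, responsive to AR and GR) at 3,000/well, rested 5 h at 37C, 0% CO2, then given compounds plus 0.5 nM R1881 (final) for 16 hr. Luciferase read with ONE-Glo after 30 min at room temperature.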
Androgen receptor (Homo sapiens), sequence (P10275 whole entry, looked up): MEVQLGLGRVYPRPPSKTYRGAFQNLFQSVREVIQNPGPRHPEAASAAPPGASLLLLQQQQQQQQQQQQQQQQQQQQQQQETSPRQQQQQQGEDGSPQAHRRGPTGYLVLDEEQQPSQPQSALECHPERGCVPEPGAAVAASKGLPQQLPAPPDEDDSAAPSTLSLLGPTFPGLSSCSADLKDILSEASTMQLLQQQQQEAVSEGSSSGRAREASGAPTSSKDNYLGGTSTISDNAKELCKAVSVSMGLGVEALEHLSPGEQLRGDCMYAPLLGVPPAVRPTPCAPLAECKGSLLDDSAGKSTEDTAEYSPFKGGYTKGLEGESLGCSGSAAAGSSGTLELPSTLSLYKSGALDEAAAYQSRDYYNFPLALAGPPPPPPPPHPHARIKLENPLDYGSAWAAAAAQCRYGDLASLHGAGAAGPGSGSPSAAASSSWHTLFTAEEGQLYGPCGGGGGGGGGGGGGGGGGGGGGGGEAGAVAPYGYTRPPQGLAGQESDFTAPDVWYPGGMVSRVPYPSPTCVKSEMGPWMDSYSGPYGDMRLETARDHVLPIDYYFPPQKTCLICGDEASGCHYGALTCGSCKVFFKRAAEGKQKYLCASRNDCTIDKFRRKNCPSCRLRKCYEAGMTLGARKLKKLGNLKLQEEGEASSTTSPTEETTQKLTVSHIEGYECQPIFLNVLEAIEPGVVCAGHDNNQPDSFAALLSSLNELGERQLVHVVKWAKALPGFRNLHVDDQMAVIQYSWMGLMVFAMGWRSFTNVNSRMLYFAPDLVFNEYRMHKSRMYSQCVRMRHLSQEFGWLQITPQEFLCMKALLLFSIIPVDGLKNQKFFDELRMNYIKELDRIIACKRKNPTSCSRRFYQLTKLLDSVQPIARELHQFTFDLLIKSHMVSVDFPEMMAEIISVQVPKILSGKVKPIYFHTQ

The target in test [18] is Estrogen receptor (Homo sapiens) (UniProt P03372). Briefly: qHTS assay to identify small molecule antagonists of the estrogen receptor alpha (ER-alpha) signaling pathway using the BG1 cell line in the presence of 0.1 nM 17-beta-estradiol (AID 1259244). Further: nearly all actives have a fitted effect of over 50% in size. The essentials: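 VM7Luc4E2 cells (endogenous full-length ER-alpha, 4×ERE-luciferase), kept 5 days in phenol red-free, charcoal-stripped FBS medium; 4,000 cells/well. Compounds added with 0.1 nM (final) 17beta-estradiol, 22 hr at 37C; luminescence read with ONE-Glo after 30 min.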
Estrogen receptor (Homo sapiens), sequence (P03372 whole entry, looked up): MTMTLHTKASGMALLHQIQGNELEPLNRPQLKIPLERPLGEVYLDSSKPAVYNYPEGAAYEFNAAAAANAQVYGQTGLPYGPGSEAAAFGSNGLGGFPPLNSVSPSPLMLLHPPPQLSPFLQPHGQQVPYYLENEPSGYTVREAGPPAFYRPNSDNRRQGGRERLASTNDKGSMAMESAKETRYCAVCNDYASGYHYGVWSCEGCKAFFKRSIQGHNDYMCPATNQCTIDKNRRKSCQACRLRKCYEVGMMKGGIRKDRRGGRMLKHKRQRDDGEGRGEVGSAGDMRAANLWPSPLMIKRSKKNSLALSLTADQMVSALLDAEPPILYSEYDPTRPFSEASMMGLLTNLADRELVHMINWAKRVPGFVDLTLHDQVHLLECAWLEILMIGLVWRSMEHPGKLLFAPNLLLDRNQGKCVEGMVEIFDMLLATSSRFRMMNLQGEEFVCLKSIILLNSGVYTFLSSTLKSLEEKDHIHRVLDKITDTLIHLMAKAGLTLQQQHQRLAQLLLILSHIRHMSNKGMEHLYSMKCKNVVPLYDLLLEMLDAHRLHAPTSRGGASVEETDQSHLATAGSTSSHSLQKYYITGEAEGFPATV

A short description of test [19]: qHTS assay to identify small molecule phospholipidosis (PLD) inducers (AID 1259344; active means well fitted curve in the direction sought with a large enough effect; an effect the other way counts as inactive or inconclusive). In short, it runs like this:
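Fluorescent phospholipid staining (LipidTOX Red) measured by automated microscopy in fixed HepG2 cells after 24 h treatment; nuclei counterstained with Hoechst 33342; amiodarone as reference inducer.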
On the % scale 0 is the no-effect control and ±100 the full control effect.

Turning to `COC(=O)C1CC(=O)C(C(=O)OC)CC1=O` (stereo unspecified), the cytotoxicity increase was 0.949% [at 6.97 µM] in test [1], -7.66% [at 6.97 µM] in test [3] and -5.53% [at 6.97 µM] in [9]. Also, the cytotoxicity in [2] was -5.98% [at 6.97 µM]. In [4], the activity change, negative = cytotoxic is -8.58% [at 6.97 µM]. Besides, the activity change, negative = cytotoxicity in [5] is 0.682% [at 6.97 µM]; in [6], 5.57% [at 6.97 µM]; in test [8], -20.4% [at 6.97 µM]; in [10] it was 7.13% [at 8.39 µM]; in [13] it was 0.106% [at 8.39 µM]. Also, in test [7], the activity change is 2.56% [at 6.97 µM]. Moreover, the viability change, negative = cytotoxic was 1.05% [at 8.39 µM] in [11], 11.2% [at 8.39 µM] in test [14] and 1.71% [at 8.39 µM] in test [15]. In addition, in test [12], the activity change, negative = inhibition is -0.18% [at 8.39 µM].
On to `CC(CC=O)CCCC(C)(C)O` (stereo unspecified), for which the Potency entry in [1], in [3], in [16], in test [5], in test [6] and in test [8] was “inactive” in each case. The Potency entry in [10], in test [17], in test [18], in test [12], in [14] and in test [15] was “inactive” each time. The compound was classed as inactive in [4], in [7], in [9], in [11], in test [19] and in test [13].
Consider `Cc1nc2n(c(=O)c1CCN1CCC(c3noc4cc(F)ccc34)CC1)CCC[C@H]2O`, for which the cytotoxicity increase in test [1] was 6.5% [at 15.8 µM]; in test [3] it was 2.66% [at 15.8 µM]; in [16], 2.15% [at 15.8 µM]; in [9], -0.979% [at 15.8 µM]. Moreover, the cytotoxicity in test [2] is -4% [at 15.8 µM]. The activity change, negative = cytotoxic in [4] is -0.162% [at 15.8 µM]. For the same compound, the Potency in test [6] is 3.69 µM (active). In addition, in [7], the activity change is 1.32% [at 15.8 µM]. Also, the figures for the activity change, negative = cytotoxicity in test [8], in test [10] and in test [13] were 2.14% [at 15.8 µM], 1.89% [at 19 µM] and -0.155% [at 19 µM], respectively. Further, the results for the viability change, negative = cytotoxic in test [11], in test [14] and in [15] were 9.15% [at 19 µM], -0.31% [at 19 µM] and -0.26% [at 19 µM], respectively. Also, the activity change, negative = inhibition was 1.12% [at 19 µM] in test [18] and -1.31% [at 19 µM] in test [12]. The call in [19] was inactive.
`CC(=O)NCc1c(I)c(NC(C)=O)c(I)c(C(=O)O)c1I`: the Potency entry in test [1], in test [5], in test [6], in [8], in [10] and in [17] was “inactive” throughout. Moreover, the Potency result in test [18], in test [12], in test [14] and in [15] was “inactive” throughout. For the same compound, the compound was called inactive in test [4], in test [7], in test [19] and in test [13].
Turning to `C[Si](C)=O`, the cytotoxicity increase in test [1] is 10.3% [at 6.97 µM]; in test [3], -6.59% [at 6.97 µM]; in test [16] it was 1.88% [at 6.97 µM]; in test [9], -1.81% [at 6.97 µM]. Moreover, the activity change, negative = cytotoxic in test [4] was 0.315% [at 6.97 µM]. Also, the activity change, negative = cytotoxicity in test [5] was 0.58% [at 6.97 µM]; in [6], -1.9% [at 6.97 µM]; in test [8] it was 8.65% [at 6.97 µM]; in test [10] it was -11.4% [at 8.39 µM]; in [13] it was 2.53% [at 8.39 µM]. In addition, the activity change in test [7] was 1.45% [at 6.97 µM]. Further, the viability change, negative = cytotoxic in test [11] is 2.02% [at 8.39 µM]; in [14] it was -1.38% [at 8.39 µM]; in test [15], 0.12% [at 8.39 µM]. Besides, in test [12], the activity change, negative = inhibition was 1.64% [at 8.39 µM].
Consider `NCCS`, for which the Potency entry in [1], in test [3], in [16], in [5], in test [6] and in test [8] was “inactive” in each case. For the same compound, the Potency entry in test [10], in test [12], in test [14] and in test [15] was “inactive” in each case. For the same compound, the compound was called inactive in test [2], in test [4], in test [7], in test [9], in test [11] and in test [19]. Further, in [13], the outcome was inactive.
